# Results from PubChem BioAssay (NCATS).
# Results filed as inconclusive are left out. Entries that show only a call come without a potency. Active and inactive are the calls of the source. The call rests on the fitted dose curve; in most records, active means well fitted curve in the direction sought with a large enough effect; inconclusive means small, poorly fitted or top-dose-only effect, or another doubt; inactive means no such curve, though single readings can be large; an effect the other way counts as inactive or inconclusive.
# Target: D(1A) dopamine receptor (Homo sapiens) (UniProt P21728)
# Assay: HTS Assay for Allosteric Agonists of the Human D1 Dopamine Receptor: Primary Screen for Antagonists (AID 488983);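 further: calcium flux response to an EC80 dopamine challenge measured with no-wash dye; nearly all actives have a fitted effect of over 65% in size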; further: potency means the concentration at half of the fitted maximal effect
# Settings: D1 receptor cell assay, antagonist mode, qHTS titration; series mostly up to 41.8 µM
# Procedure, shortened: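 Screening of inducible HEK293 T-REx D1 cells: compound first, EC80 dopamine 180 s later, each phase read kinetically for calcium over 180 s.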
# D(1A) dopamine receptor (Homo sapiens), sequence (P21728 whole entry, looked up): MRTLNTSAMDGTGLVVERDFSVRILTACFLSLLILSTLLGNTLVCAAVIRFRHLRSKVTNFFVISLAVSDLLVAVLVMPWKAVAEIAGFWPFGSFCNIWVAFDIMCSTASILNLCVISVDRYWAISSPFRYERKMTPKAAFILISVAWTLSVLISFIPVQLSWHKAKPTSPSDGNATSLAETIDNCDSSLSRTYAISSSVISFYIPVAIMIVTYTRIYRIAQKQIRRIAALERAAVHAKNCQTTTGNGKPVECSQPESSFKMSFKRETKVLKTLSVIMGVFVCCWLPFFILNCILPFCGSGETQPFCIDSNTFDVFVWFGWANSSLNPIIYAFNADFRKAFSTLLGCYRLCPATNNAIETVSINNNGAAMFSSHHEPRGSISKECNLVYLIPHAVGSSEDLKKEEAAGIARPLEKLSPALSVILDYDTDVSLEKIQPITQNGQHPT
row,SMILES,Potency
1,C#CC(N)CCC(=O)O (centres undefined),inactive
2,COc1ccccc1N1CCN(CCCCNC(=O)c2ccc3ccccc3c2)CC1,8.91 µM (active)
3,CCSC(=N)N,inactive
4,O=C(O)[C@H]1NCCC[C@H]1C(=O)O,inactive
5,CC(C)NC[C@H](O)COc1ccc(CC(N)=O)cc1,inactive
6,CCC(=O)N1CCN(C(=O)c2ccccc2)CC1,inactive
7,NC(=O)CNCCC(c1ccccc1)c1ccccc1,inactive
8,Nc1ncnc2c1ncn2C1CCCO1 (centres undefined),inactive
9,N=C(N)c1ccccc1,inactive
10,O=C(O)/C=C/c1ccc(O)c(O)c1,inactive
11,Cc1nc(N=Nc2ccc(C(=O)O)cc2)c(COP(=O)(O)O)c(C=O)c1O,inactive
12,CC[N+](CC)(CC)CC(=O)Nc1c(C)cccc1C,inactive
13,CCN1C(=O)C=CC1=O,inactive
14,O=C(O)CCC(=O)N1CCCC1C(=O)O (centres undefined),inactive
15,O=C(O)C1CCNCC1,inactive

# System: not listed separately
# Assay: Validation screen for small molecules that induce genotoxicity in human embryonic kidney (HEK293T) cells expressing luciferase-tagged ELG1 (AID 493106)
# Settings: luminescence; series mostly up to 46.1 µM
# Procedure, shortened: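 Reporter-gene quantitative HTS in HEK293T cells carrying luciferase-tagged ELG1, whose level climbs under genotoxic stress. Compound exposure lasts 16 hr at 37 °C before luciferase detection.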
row,SMILES,Potency
1,N[C@@H](CCCC(=O)O)C(=O)O,inactive
2,CSC(N)=NCCC[C@H](N)C(=O)O,inactive
3,NCCCCN=C(N)N,inactive
4,C#CCn1c(=O)c2c(ncn2C)n(C)c1=O,inactive
5,O=C(O)Cc1c[nH]c2ccc(O)cc12,inactive
6,COc1cc(N)c(Cl)cc1C(=O)OCCN1CCCCC1,inactive
7,c1ccc(C2CN3CCSC3=N2)cc1 (centres undefined),inactive
8,NCCS(=O)O,inactive
9,Oc1ccc(Cn2cc[nH]c2=S)cc1,inactive
10,COc1ccc(-c2ccc(N)[n+](CCCC(=O)O)n2)cc1,inactive
11,CC(C)Cn1c(=O)n(C)c(=O)c2[nH]cnc21,inactive
12,Cn1cc(C(F)(F)F)nc1-c1ccc(OCC(O)CNCCOc2ccc(O)c(C(N)=O)c2)cc1 (centres undefined),inactive
13,Cn1c(=O)c2c(nc(/C=C/c3cccc(Cl)c3)n2C)n(C)c1=O,inactive
14,Cn1cc(C(=O)OCC2CCN(CCNS(C)(=O)=O)CC2)c2ccccc21,inactive
15,NC/C=C\C(=O)O,inactive
16,Nc1ccc(-c2nc3ccc(-c4nc5ccc(N)cc5[nH]4)cc3[nH]2)cc1,inactive
17,NC(=O)c1cc[n+](CC2=C(C(=O)O)N3C(=O)[C@@H](NC(=O)[C@@H](c4ccccc4)S(=O)(=O)[O-])[C@H]3SC2)cc1,inactive
18,N[C@@H](Cc1c[nH]c2ccccc12)C(=O)O,inactive
19,CN[C@H](CC(=O)O)C(=O)O,inactive

row,SMILES,Potency
1,CCCCCCCCCC[Si](C)(C)CCC(=O)NC(Cc1ccc(C)cc1)c1ccccc1 (centres undefined),inactive
2,Cc1cccc(C)c1OCC(N)C(C)C (centres undefined),inactive
3,Cn1ccnc1,inactive
4,CCCn1c(=O)c2[nH]c(-c3ccc(S(=O)(=O)O)cc3)nc2n(CCC)c1=O,inactive
5,C#CC(N)CCC(=O)O (centres undefined),inactive
6,COc1ccccc1N1CCN(CCCCNC(=O)c2ccc3ccccc3c2)CC1,inactive
7,CCSC(=N)N,inactive
8,O=C(O)[C@H]1NCCC[C@H]1C(=O)O,inactive
9,CCC(=O)N1CCN(C(=O)c2ccccc2)CC1,inactive
10,NC(=O)CNCCC(c1ccccc1)c1ccccc1,inactive
11,Nc1ncnc2c1ncn2C1CCCO1 (centres undefined),inactive
12,N=C(N)c1ccccc1,inactive
13,O=C(O)/C=C/c1ccc(O)c(O)c1,inactive
14,Cc1nc(N=Nc2ccc(C(=O)O)cc2)c(COP(=O)(O)O)c(C=O)c1O,inactive
15,CC[N+](CC)(CC)CC(=O)Nc1c(C)cccc1C,inactive
16,CCN1C(=O)C=CC1=O,inactive
17,O=C(O)CCC(=O)N1CCCC1C(=O)O (centres undefined),inactive
18,O=C(O)C1CCNCC1,inactive

# Target: ATPase family AAA domain-containing protein 5 (Homo sapiens) (UniProt Q96QE3)
# Assay: Validation screen for small molecules that inhibit ELG1-dependent DNA repair in human embryonic kidney (HEK293T) cells expressing luciferase-tagged ELG1 (AID 493107);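 further: cells co-treated with the DNA-damaging agent 5-fluorouridine alongside compound; inhibitors lower the ELG1-luciferase luminescence signal; nearly all actives have a fitted effect of over 70% in size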
# Settings: HEK293T ELG1-luciferase level, luminescence, 5-fluorouridine co-treatment, 16 h; series mostly up to 46.1 µM
# Procedure, shortened: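 Quantitative HTS in HEK293T cells carrying luciferase-tagged ELG1, stimulated with 5-fluorouridine alongside compound for 16 hr. Loss of luciferase signal marks inhibition of ELG1 response.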
# ATPase family AAA domain-containing protein 5 (Homo sapiens), sequence (Q96QE3 whole entry, looked up, the tested form may be a part): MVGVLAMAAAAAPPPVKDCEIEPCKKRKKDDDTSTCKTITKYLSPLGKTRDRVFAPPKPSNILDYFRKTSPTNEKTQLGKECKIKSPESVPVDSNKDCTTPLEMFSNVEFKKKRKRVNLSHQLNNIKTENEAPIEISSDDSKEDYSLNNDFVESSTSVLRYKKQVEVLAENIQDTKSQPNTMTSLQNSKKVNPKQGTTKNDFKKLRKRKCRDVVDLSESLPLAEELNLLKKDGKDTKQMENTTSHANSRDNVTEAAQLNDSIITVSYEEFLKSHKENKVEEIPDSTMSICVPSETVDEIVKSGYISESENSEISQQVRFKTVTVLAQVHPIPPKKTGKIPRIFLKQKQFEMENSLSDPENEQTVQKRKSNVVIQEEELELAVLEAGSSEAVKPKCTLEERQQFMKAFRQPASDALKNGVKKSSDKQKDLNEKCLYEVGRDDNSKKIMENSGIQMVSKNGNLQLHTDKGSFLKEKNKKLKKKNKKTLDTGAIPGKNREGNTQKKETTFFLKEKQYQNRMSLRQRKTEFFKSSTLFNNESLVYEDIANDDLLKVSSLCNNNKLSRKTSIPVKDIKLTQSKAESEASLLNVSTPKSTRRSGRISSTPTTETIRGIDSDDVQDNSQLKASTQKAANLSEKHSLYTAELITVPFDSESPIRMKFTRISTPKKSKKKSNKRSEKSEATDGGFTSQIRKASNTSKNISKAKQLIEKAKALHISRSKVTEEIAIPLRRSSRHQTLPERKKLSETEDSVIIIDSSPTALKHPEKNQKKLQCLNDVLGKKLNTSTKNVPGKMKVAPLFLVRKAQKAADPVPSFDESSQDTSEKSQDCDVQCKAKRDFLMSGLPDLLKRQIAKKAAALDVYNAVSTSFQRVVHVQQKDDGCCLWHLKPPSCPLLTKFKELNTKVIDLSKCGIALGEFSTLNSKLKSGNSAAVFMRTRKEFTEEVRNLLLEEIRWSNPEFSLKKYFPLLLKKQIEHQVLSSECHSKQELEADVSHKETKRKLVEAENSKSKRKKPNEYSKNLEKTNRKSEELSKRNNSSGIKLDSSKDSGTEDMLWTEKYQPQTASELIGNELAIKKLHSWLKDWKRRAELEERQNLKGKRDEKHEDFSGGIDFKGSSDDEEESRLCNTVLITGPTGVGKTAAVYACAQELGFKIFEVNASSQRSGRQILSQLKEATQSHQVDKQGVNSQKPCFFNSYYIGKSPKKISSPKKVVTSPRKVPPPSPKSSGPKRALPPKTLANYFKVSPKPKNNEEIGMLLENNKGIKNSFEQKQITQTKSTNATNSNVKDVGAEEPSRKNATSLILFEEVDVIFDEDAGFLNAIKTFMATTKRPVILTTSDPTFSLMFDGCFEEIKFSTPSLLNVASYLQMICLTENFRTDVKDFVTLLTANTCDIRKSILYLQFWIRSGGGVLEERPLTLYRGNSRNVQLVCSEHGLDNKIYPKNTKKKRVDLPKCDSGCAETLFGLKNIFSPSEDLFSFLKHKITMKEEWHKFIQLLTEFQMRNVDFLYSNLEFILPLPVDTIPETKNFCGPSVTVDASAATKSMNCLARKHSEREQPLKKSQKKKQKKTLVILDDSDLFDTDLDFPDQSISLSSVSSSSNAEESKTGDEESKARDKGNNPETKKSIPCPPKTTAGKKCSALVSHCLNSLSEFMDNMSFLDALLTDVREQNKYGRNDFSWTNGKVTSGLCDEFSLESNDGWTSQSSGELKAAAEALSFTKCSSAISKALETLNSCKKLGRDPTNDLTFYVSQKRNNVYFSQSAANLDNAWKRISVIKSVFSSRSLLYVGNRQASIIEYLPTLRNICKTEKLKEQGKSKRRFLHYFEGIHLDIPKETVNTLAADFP
row,SMILES,Potency
1,N[C@@H](CCCC(=O)O)C(=O)O,inactive
2,CSC(N)=NCCC[C@H](N)C(=O)O,inactive
3,NCCCCN=C(N)N,inactive
4,C#CCn1c(=O)c2c(ncn2C)n(C)c1=O,inactive
5,O=C(O)Cc1c[nH]c2ccc(O)cc12,inactive
6,COc1cc(N)c(Cl)cc1C(=O)OCCN1CCCCC1,inactive
7,NCCS(=O)O,inactive
8,Oc1ccc(Cn2cc[nH]c2=S)cc1,inactive
9,COc1ccc(-c2ccc(N)[n+](CCCC(=O)O)n2)cc1,inactive
10,CC(C)Cn1c(=O)n(C)c(=O)c2[nH]cnc21,inactive
11,Cn1cc(C(F)(F)F)nc1-c1ccc(OCC(O)CNCCOc2ccc(O)c(C(N)=O)c2)cc1 (centres undefined),inactive
12,Cn1c(=O)c2c(nc(/C=C/c3cccc(Cl)c3)n2C)n(C)c1=O,inactive
13,Cn1cc(C(=O)OCC2CCN(CCNS(C)(=O)=O)CC2)c2ccccc21,inactive
14,NC/C=C\C(=O)O,inactive
15,Nc1ccc(-c2nc3ccc(-c4nc5ccc(N)cc5[nH]4)cc3[nH]2)cc1,inactive
16,NC(=O)c1cc[n+](CC2=C(C(=O)O)N3C(=O)[C@@H](NC(=O)[C@@H](c4ccccc4)S(=O)(=O)[O-])[C@H]3SC2)cc1,inactive
17,N[C@@H](Cc1c[nH]c2ccccc12)C(=O)O,inactive
18,CN[C@H](CC(=O)O)C(=O)O,inactive
19,CCCCCCCCCC[Si](C)(C)CCC(=O)NC(Cc1ccc(C)cc1)c1ccccc1 (centres undefined),inactive

row,SMILES,Potency
1,Cc1cccc(C)c1OCC(N)C(C)C (centres undefined),inactive
2,Cn1ccnc1,inactive
3,CCCn1c(=O)c2[nH]c(-c3ccc(S(=O)(=O)O)cc3)nc2n(CCC)c1=O,inactive
4,C#CC(N)CCC(=O)O (centres undefined),inactive
5,COc1ccccc1N1CCN(CCCCNC(=O)c2ccc3ccccc3c2)CC1,inactive
6,CCSC(=N)N,inactive
7,O=C(O)[C@H]1NCCC[C@H]1C(=O)O,inactive
8,CC(C)NC[C@H](O)COc1ccc(CC(N)=O)cc1,inactive
9,CCC(=O)N1CCN(C(=O)c2ccccc2)CC1,inactive
10,NC(=O)CNCCC(c1ccccc1)c1ccccc1,inactive
11,Nc1ncnc2c1ncn2C1CCCO1 (centres undefined),inactive
12,N=C(N)c1ccccc1,inactive
13,O=C(O)/C=C/c1ccc(O)c(O)c1,inactive
14,Cc1nc(N=Nc2ccc(C(=O)O)cc2)c(COP(=O)(O)O)c(C=O)c1O,inactive
15,CC[N+](CC)(CC)CC(=O)Nc1c(C)cccc1C,inactive
16,CCN1C(=O)C=CC1=O,inactive
17,O=C(O)CCC(=O)N1CCCC1C(=O)O (centres undefined),inactive
18,O=C(O)C1CCNCC1,inactive
